SMILES strings stand for the structures. Screen size: about 1,900 compounds; about 1,600 (84%) were called active. The set was probably picked from earlier hits. The list is a sample of the results. A number with no mark means an inactive call.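 How the source made its calls: active means mean activation above a set limit taken from the primary screen (cut at about 8% in these data); inactive means the rest.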

The nature of this test: frataxin promoter-driven luciferase activation – cell-based, luminescence, HEK293 lucGAA850, triplicate, confirmation (AID 588351).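 Further: 0% = DMSO wells and 100% = 10 µM SAHA wells.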 Conditions: HEK293 lucGAA850 FXN promoter luciferase reporter, 24 h; at 6 µM; active compounds read high; 100% = activation by SAHA. On the technique in general: In a reporter assay the amount or activity of a reporter protein is the signal.
As to `Cc1cc(C(=O)N/N=C\C(Br)=C\c2ccccc2)c(C)o1`, the activation was 26.2% (active).
With `COc1ccc(-n2cc(-c3ccccc3)c3c(=S)nc[nH]c32)cc1`, the activation was 11% (active).
Under `C[C@@]12C(=O)N(c3cccc(Br)c3)C(=O)N1[C@H](c1ccc(Cl)cc1)[C@@H]1C(=O)N(C3CCCCC3)C(=O)[C@@H]12` stands 5.12%; under `CCN(C[C@H]1N[C@@](CC)(C(=O)OC)[C@H]2C(=O)N(Cc3ccccc3)C(=O)[C@@H]12)S(=O)(=O)c1ccc(C(F)(F)F)cc1`, 10.5% (active); under `Fc1ccccc1/C=N/Nc1cc(N2CCCCC2)ncn1`, 43.1% (active).
For `COc1cc(C#Cc2ccc3cc(CCCO)oc(=O)c3c2)cc(OC)c1` the value was 44.9% (active); for `CC[C@]1(C(=O)OC)[C@H]2C(=O)N(Cc3ccccc3)C(=O)[C@H]2[C@H]2CN=C(SCc3ccc(C#N)cc3)N21`, 11% (active); for `Oc1ccccc1-c1cc(-c2ccc(Cl)cc2)n[nH]1`, 46.8% (active).
For `CCC(=O)NC(=Nc1nc2ccccc2s1)NC(=O)CC` the value was 38.4% (active); for `CCOc1ccc(N2C(=O)CC(N(CCc3ccc(OC)c(OC)c3)C(=S)Nc3ccccc3)C2=O)cc1` (centres undefined), 9.64% (active); for `CC(Sc1nc2c([nH]c3ccccc32)c(=O)n1C)c1ccccc1` (centres undefined), 16.1% (active).
`O=C1N=C(N2CCCC2)S/C1=C\c1cccc(Br)c1`: the activation was 20.9% (active).
As for `Cc1cc(OCc2cc(C(=O)NCc3cc(C(C)C)no3)no2)cc(C)c1Cl`, the activation was 30.7% (active).
Regarding `CCc1ccc(N(C(=O)c2csnn2)C(C(=O)NC2CCCCC2)c2ccncc2)cc1` (centres undefined), the activation is 12.1% (active).
`CNc1nc(Nc2ccc(C)c(Cl)c2)nc(N)c1[N+](=O)[O-]`: the activation is 71% (active).
Under `Cc1cc(C)n2nc(CNS(=O)(=O)c3c(F)c(F)c(F)c(F)c3F)nc2n1` stands 20.7% (active).
For the compound `Cc1nc(-c2ccc(F)cc2)c(CC(=O)Nc2cc(S(=O)(=O)N3CCCCC3)ccc2C)s1`, the activation was 6.94%.
On to `O=C(N/N=C/C=C/c1ccco1)c1cccs1`, for which the activation is 31.4% (active).
Under `COc1ccc(C2Nc3ccccc3C(=O)N2c2ccc(Cl)cc2)cc1Cn1cc([N+](=O)[O-])cn1` (centres undefined) stands 26.8% (active); under `N#Cc1c(N)nc2c3c(sc(=N)c2c1N)NC(=O)CC3c1ccccc1Cl` (centres undefined), 24.2% (active); under `CC(C)(C)c1ccc(C(=O)NCc2ccco2)cc1`, 44.1% (active).
`COc1cc(/C=N/Nc2nc3ccccc3s2)ccc1O`: the activation is 34.8% (active).
`COc1ccc2[nH]c(=O)c(CN(Cc3nnnn3CCc3ccccc3)CC3CCCO3)cc2c1` (centres undefined): the activation is 5.82%.
On to `CCC1(CC)Cc2ccccc2-c2nc(CCl)[nH]c(=O)c21`, for which the activation is 1.84%.
As for `Cc1cc(=O)oc(C)c1C(=O)NCc1ccc(F)cc1`, the activation was 4.06%.
For `COC(=O)[C@@]1(C)[C@H]2C(=O)N(Cc3ccccc3)C(=O)[C@H]2[C@H]2CN=C(SCC3CC3)N21` the value was 12.3% (active); for `O=C(NCCCn1ccnc1)c1cc(-c2ccccc2)on1`, 127% (active).
Turning to `O=C1[C@H]2[C@@H](c3ccc(Cl)cc3)N3C(=O)N(c4cccc(F)c4)C(=O)[C@@]3(Cc3ccccc3)[C@H]2C(=O)N1C1CCCCC1`, the activation was 11.2% (active).
As to `Fc1ccc2nc(N3CCCCC3)sc2c1`, the activation is 27.8% (active).
For `CCOc1ccc(Nc2oc(Cc3ccccc3)nc2C#N)cc1` the value was 32.1% (active).
Under `Cn1c(=O)n(C)c2cc(S(=O)(=O)N3CCCc4ccccc43)ccc21` stands 11.8% (active); under `Cc1ccc(-n2c(C)cc(/C=C(\C#N)C(=O)NCC3CCCO3)c2C)cc1` (centres undefined), 41.3% (active).
For `CC(C)c1cc(C(=O)N/N=C/C(Br)=C/c2ccccc2)n[nH]1`, the activation is 15.8% (active).
For `CC1CCc2sc3nc(N4CCN(CCO)CC4)n4ncnc4c3c2C1` (centres undefined), the activation is 21.9% (active).
`N#CCSc1nc2ccccc2c(=O)n1-c1ccccc1`: the activation was 16.2% (active).
`CN1C(=O)/C(=C\c2cc(Br)cs2)c2ccccc21`: the activation was 38.3% (active).
As to `COc1ccc(N(CCC#N)S(=O)(=O)c2ccc(Cl)cc2)cc1`, the activation was 3.78%.
Under `CN(C)CCNC(=O)c1ccc(Cl)c2cc3ccccc3nc12` stands 130% (active); under `COc1ccc(-c2csc(Nc3ccc(O)cc3)n2)cc1`, 40.1% (active).
For `Cc1c(-c2ccccc2)nc(N)c(C#N)c1-c1cccs1` the value was 14.5% (active); for `Nc1ccc(C(=O)Nc2ccccc2N)cc1`, 55.7% (active).
For `CCCCc1ccc(NC(=S)N2CCCC(CO)C2)cc1` (centres undefined) the value was 33.8% (active); for `O=C(COc1ccc(Cl)cc1Cl)NCCCNC(=O)c1cnccn1`, 7.43%.
Regarding `CN(C(=O)c1cc2c(=O)n3ccccc3nc2s1)C1CCCCC1`, the activation is 37.7% (active).
As to `CCCCNC(=O)N(O)C1N(/N=C/c2ccccc2O)C(=S)SC1(C)C` (centres undefined), the activation was 14.1% (active).
With `O=C(CN(c1cc(C(F)(F)F)ccc1Cl)S(=O)(=O)c1ccccc1)NCc1cccnc1`, the activation is 8.52% (active).
Under `O=C(CSc1cccc2cccnc12)N/N=C/c1cccnc1` stands 10.9% (active); under `Cc1ccc(-c2c3c(=O)n(C)c(=O)n(C)c3cn2-n2cnnc2)cc1`, 19% (active).
For `C=C1c2c(Cl)ccc(O)c2C(O)=C2C(=O)[C@]3(O)C(O)=C(C(N)=O)C(=O)[C@@H](N(C)C)[C@@H]3[C@@H](O)C12` (some centres undefined), the activation is 15.5% (active).
Under `CC1(C(=O)NCc2cccc3ccccc23)CCN1Cc1ccc(-c2ccccc2)o1` (centres undefined) stands 11.9% (active); under `Cc1ccc(C(=O)NNc2ncnc3ccccc23)cc1`, 25.9% (active).
For `O=C(CC1NCCc2ccccc21)Nc1cccc(Cl)c1` (centres undefined) the value was 26.7% (active); for `COc1ccc(-c2nnc(SCC(=O)c3cccs3)o2)c(OC)c1`, 26.2% (active); for `CCCCCOc1ccc(CSC2=NCCN2)cc1[N+](=O)[O-]`, 38.6% (active).
For `COc1ccccc1C1=Nc2cccc3cccc(c23)N1` the value was 7.84% (active).
As to `COCCn1c(=NC(=O)c2ccccc2[N+](=O)[O-])sc2cc(S(C)(=O)=O)ccc21`, the activation is 23.4% (active).
As for `O=[N+]([O-])c1ccc(C=Nc2ccc(Cl)cc2Cl)s1`, the activation was 17.7% (active).
In the case of `COc1ccc(-c2csc(Cc3nc(O)cs3)n2)cc1`, the activation is -4.16%.
For the compound `CCOC(=O)c1cc2c(=O)n3ccccc3nc2n(CC(C)C)c1=NC(=O)c1c(-c2c(F)cccc2Cl)noc1C`, the activation is 3.22%.

For the origin of these results see PubChem BioAssay AID588351 (The Scripps Research Institute Molecular Screening Center, 2011).
